Reference: PubChem BioAssay (Tox21)
Several values for one entry are separate records, joined by “and”; a condition that tells them apart may be missing. Equal entries are not always repeated. Results filed as inconclusive are left out. Entries that show only a call come without a potency. Some structures have more than one record in an assay (separate samples or runs), and their calls can disagree. Activity calls are given as the source filed them. Unless noted, calls come from the whole dose curve; as a rule, active = well fitted curve in the direction sought with a large enough effect in the repeat runs; inconclusive = weak or mixed curves; inactive = no such curve, though single readings can be large; an effect the other way counts as inactive or inconclusive.

Experiments:
[1] = qHTS assay to identify small molecule agonists of the hypoxia (HIF-1) signaling pathway - cell viability counter screen (AID 1224844; calls by dose curve; note: nearly all actives have a fitted effect of over 50% in size; note: potency is the fitted concentration of half-maximal effect)
Summary of the method: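 Viability counter screen: HRE-bla ME-180 cells plated 5 hrs before compound addition, treated 17 hrs at 37C and 5% CO2, then CellTiter-Glo added after the FRET reporter read; luminescence after 30 min.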

[2] = qHTS assay to identify small molecule agonists of H2AX (AID 1224845; active = well fitted activation curve with a large enough effect in the signal ratio in the repeat runs, not every such curve was filed as active; the % refers to the signal ratio)
Summary of the method: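 Phospho-H2AX Ser139 measured by HTRF (ex 320 nm; em 665 and 620 nm) after 24 hr antibody incubation. Compounds, 15 concentrations, 0.76% DMSO, were applied to CHO-K1 cells for 3hr at 37C before lysis.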

[3] = qHTS RealTime-Glo MT Cell Viability Assay in HepG2 cells - 24 hour (AID 1224867); note: nearly all actives have a fitted effect of over 50% in size
Summary of the method: (§1)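 HepG2 cells (600/well) were dispensed with RealTime-Glo reagents, incubated 5 h at 37 °C, then treated with compounds in DMSO for up to 40 h. Nonlytic NanoLuc luminescence reflecting viable cells was read at each stated time point.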

[4] = qHTS RealTime-Glo MT Cell Viability Assay in HEK293 cells - 32 hour (AID 1224868); note: nearly all actives have a fitted effect of over 50% in size; note: potency is the fitted concentration of half-maximal effect
Summary of the method: (§2)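 HEK293 cells seeded with NanoLuc/prosubstrate reagent, rested 5 h at 37 C, then dosed and kept at 37 C up to 40 h. Nonlytic real-time luminescence from viable cells read at 0, 8, 16, 24, 32 and 40 h.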

[5] = A CellTox Green Cytotoxicity Assay to monitor cytotoxicity in HEK293 cells - 0 hour (AID 1224869); note: nearly all actives have a fitted effect of over 50% in size; note: potency is the fitted concentration of half-maximal effect
Summary of the method: (§3)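 Dead-cell fluorescence measured kinetically: asymmetric cyanine dye, HEK293, 600 cells/well, 5 h settle, 23 nL cpd/DMSO, 37 C, reads 0–40 h every 8 h.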

[6] = qHTS RealTime-Glo MT Cell Viability Assay in HepG2 cells - 40 hour (AID 1224870); note: nearly all actives have a fitted effect of over 50% in size
Summary of the method: (§4)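 Real-time viability: cells seeded at 600 per well together with NanoLuc and cell-permeant prosubstrate, compounds added after 5 h incubation. Luminescence tracked at 0, 8, 16, 24, 32 and 40 h of exposure.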

[7] = A CellTox Green Cytotoxicity Assay to monitor cytotoxicity in HEK293 cells - 40 hour (AID 1224871); note: nearly all actives have a fitted effect of over 45% in size; note: potency is the fitted concentration of half-maximal effect
Summary of the method: as §3

[8] = qHTS RealTime-Glo MT Cell Viability Assay in HEK293 cells - 16 hour (AID 1224872); note: nearly all actives have a fitted effect of over 50% in size; note: potency is the fitted concentration of half-maximal effect
Summary of the method: as §2

[9] = qHTS RealTime-Glo MT Cell Viability Assay in HepG2 cells - 8 hour (AID 1224873); note: nearly all actives have a fitted effect of over 55% in size; note: potency is the fitted concentration of half-maximal effect
Summary of the method: as §4

[10] = qHTS RealTime-Glo MT Cell Viability Assay in HEK293 cells - 40 hour (AID 1224874); details: RealTime-Glo luminescence; max response: stronger effect = lower value; note: nearly all actives have a fitted effect of over 50% in size; note: potency is the fitted concentration of half-maximal effect
Summary of the method: (§5)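 600 HEK293 cells per well, dispensed already mixed with RealTime-Glo MT reagents. Compound dosing came 5 h later. The same wells were read for luminescence at 0, 8, 16, 24, 32 and 40 h of exposure at 37 C.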

[11] = A CellTox Green Cytotoxicity Assay to monitor cytotoxicity in HEK293 cells - 24 hour (AID 1224875); note: nearly all actives have a fitted effect of over 45% in size; note: potency is the fitted concentration of half-maximal effect
Summary of the method: as §3

[12] = A CellTox Green Cytotoxicity Assay to monitor cytotoxicity in HepG2 cells - 16 hour (AID 1224876); note: nearly all actives have a fitted effect of over 45% in size; note: potency is the fitted concentration of half-maximal effect
Summary of the method: (§6)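 First, HepG2 cells (600/well) mixed with reagent were plated; second, after 5 h at 37 C they received compounds via pintool; third, fluorescence was measured at 0 h through 40 h at 8 h intervals.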

[13] = qHTS RealTime-Glo MT Cell Viability Assay in HepG2 cells - 32 hour (AID 1224877); note: nearly all actives have a fitted effect of over 55% in size
Summary of the method: as §1

[14] = A CellTox Green Cytotoxicity Assay to monitor cytotoxicity in HepG2 cells - 24 hour (AID 1224878); note: nearly all actives have a fitted effect of over 45% in size; note: potency is the fitted concentration of half-maximal effect
Summary of the method: as §6

[15] = A CellTox Green Cytotoxicity Assay to monitor cytotoxicity in HepG2 cells - 40 hour (AID 1224879); note: nearly all actives have a fitted effect of over 40% in size; note: potency is the fitted concentration of half-maximal effect
Summary of the method: as §6

[16] = qHTS RealTime-Glo MT Cell Viability Assay in HEK293 cells - 0 hour (AID 1224880)
Summary of the method: as §5

[17] = qHTS assay to identify small molecule agonists of the hypoxia (HIF-1) signaling pathway (AID 1224846; active = well fitted activation curve with a large enough effect in the signal ratio in the repeat runs, not every such curve was filed as active; the % refers to the signal ratio)
Summary of the method: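 Agonist mode reporter screen. ME-180 cells stably expressing bla under HRE control received test compounds in DMSO for 17 hrs (37C, 5% CO2), and beta-lactamase activity was then detected with the CCF4-AM FRET substrate.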

[18] = qHTS assay to identify small molecule antagonists of the estrogen related receptor (ERR) signaling pathway from Tox21 library (AID 1224848); note: nearly all actives have a fitted effect of over 50% in size; note: potency is the fitted concentration of half-maximal effect
Summary of the method: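 ERR cell line, 2,000 cells/well. 6 h settle, then compound (DMSO) added; 18 h at 37 C; ONE-Glo luminescence after 30 min RT.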

[19] = qHTS assay to identify small molecule agonists of the estrogen related receptor (ERR) signaling pathway from Tox21 library (AID 1224849; calls by dose curve; note: nearly all actives have a fitted effect of over 15% in size); details: ERR reporter cell line, ONE-Glo luciferase, 18 h
Summary of the method: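 Quantitative HTS in agonist format: NTP ERR cell line, compounds transferred in DMSO after 6 h plating, 18 h incubation at 37 C, ONE-Glo luminescence endpoint.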

[20] = qHTS assay to identify small molecule agonists of H2AX - cell viability counter screen (AID 1224847; calls by dose curve; note: top concentration of the series differs between compounds; nearly all actives have a fitted effect of over 30% in size)
Summary of the method: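 Compounds tested at 15 concentrations were incubated 3 hr at 37C with wild-type CHO-K1 cells; cellular ATP-based luminescence (CellTiter-Glo) indicated viability.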

FC(F)OC(F)(F)C(F)Cl (stereo not drawn)
Potency [1]: inactive | Potency [2]: inactive | Potency [3]: inactive | Potency [4]: inactive | Potency [5]: inactive | Potency [6]: inactive | Potency [7]: inactive | Potency [8]: inactive | Potency [9]: inactive | max response [10]: 8.01% (inactive) | Potency [11]: inactive | Potency [12]: inactive | Potency [13]: inactive | Potency [14]: inactive | Potency [15]: inactive | outcome [16]: inactive

CC(=O)NNc1ccccc1
Potency [1]: inactive | outcome [17]: inactive | Potency [18]: 4.82 µM (active) | activity change, positive = activation ([19]; at 92.4 µM (top of the series)): -40.3% (inactive) | Potency [3]: inactive | Potency [4]: inactive | Potency [5]: inactive | Potency [6]: inactive | Potency [7]: inactive | Potency [8]: inactive | Potency [9]: inactive | max response [10]: 2.64% (inactive) | Potency [11]: inactive | Potency [12]: inactive | Potency [13]: inactive | Potency [14]: inactive | Potency [15]: inactive | outcome [16]: inactive

Cc1cnc(C2=NC(C)(C(C)C)C(=O)N2)c(C(=O)O)c1 (stereo not drawn)
Potency [1]: inactive | Potency [2]: inactive | Potency [3]: inactive | Potency [5]: inactive | Potency [6]: inactive | Potency [7]: inactive | Potency [8]: inactive | Potency [9]: inactive | max response [10]: 12.6% (inactive) | Potency [11]: inactive | Potency [12]: inactive | Potency [13]: inactive | Potency [14]: inactive | outcome [16]: inactive

CC(C)[C@@H](C(=O)O[C@@H](C#N)c1cccc(Oc2ccccc2)c1)c1ccc(Cl)cc1
Potency [1]: inactive | Potency [2]: inactive | Potency [3]: inactive | Potency [5]: inactive | Potency [6]: inactive | Potency [7]: inactive | Potency [8]: 24.9 µM (active) | Potency [9]: 49.7 µM (active) and inactive | Potency [11]: inactive | Potency [12]: inactive | Potency [13]: inactive | Potency [14]: inactive | Potency [15]: inactive | outcome [16]: inactive

CCOC(=O)c1cn2nc(OP(=S)(OCC)OCC)cc2nc1C
Potency [1]: inactive | Potency [2]: inactive | Potency [18]: 34.4 µM (active) | activity change, positive = activation ([19]; at 92.4 µM (top of the series)): -40.1% (inactive) | Potency [3]: inactive | Potency [5]: inactive | Potency [6]: inactive | Potency [7]: inactive | Potency [8]: 17.4 µM (active) | Potency [10]: 15.5 µM (active) | Potency [11]: inactive | Potency [12]: inactive | Potency [13]: inactive | Potency [14]: inactive | outcome [16]: inactive

C[C@H](N)[C@H](O)c1ccc(O)c(O)c1
Potency [1]: inactive | Potency [20]: inactive | Potency [18]: inactive | Potency [3]: inactive | Potency [4]: inactive | Potency [5]: 16.9 µM (active) | Potency [6]: inactive | Potency [7]: 10.7 µM (active) | Potency [8]: inactive | Potency [9]: inactive | max response [10]: -2.61% (inactive) | Potency [11]: 19 µM (active) | Potency [12]: 23.9 µM (active) | Potency [13]: inactive | Potency [14]: 23.9 µM (active) | Potency [15]: 23.9 µM (active) | outcome [16]: inactive

CC(C)CCON=O
Potency [1]: inactive | Potency [2]: inactive | Potency [20]: inactive | Potency [3]: inactive | Potency [4]: inactive | Potency [5]: inactive | Potency [6]: inactive | Potency [8]: inactive | Potency [9]: inactive | max response [10]: 0.253% (inactive) | Potency [12]: inactive | Potency [13]: inactive | Potency [14]: inactive | Potency [15]: inactive | outcome [16]: inactive

C[C@@H]1C[C@@H]([C@H](O)CC2CC(=O)NC(=O)C2)C(=O)[C@@H](C)C1
Potency [1]: 0.379 µM (active) | Potency [20]: inactive | Potency [18]: 682 nM (active) and 545 nM (active) and 750 nM (active) | activity change, positive = activation ([19]; at 42.5 µM (top of the series)): -64.4% (inactive) | activity change, positive = activation ([19]; at 92.4 µM (top of the series)): -74.2% (inactive) and -68.3% (inactive) | Potency [3]: inactive | Potency [4]: 387 nM (active) and 219 nM (active) and 169 nM (active) | Potency [5]: inactive | Potency [6]: inactive | Potency [7]: inactive and 19.5 µM (active) | Potency [9]: inactive | Potency [10]: 387 nM (active) and 245 nM (active) and 169 nM (active) | Potency [11]: inactive | Potency [12]: inactive | Potency [13]: inactive | Potency [14]: inactive | Potency [15]: inactive | outcome [16]: inactive

COc1cc(CC#N)cc(OC)c1OC
Potency [1]: inactive | Potency [2]: inactive | Potency [3]: inactive | Potency [5]: inactive | Potency [6]: inactive | Potency [7]: inactive | Potency [8]: inactive | Potency [9]: inactive | max response [10]: 0.767% (inactive) | Potency [11]: inactive | Potency [12]: inactive | Potency [13]: inactive | Potency [14]: inactive | Potency [15]: inactive | outcome [16]: inactive

Cc1ccc2c(C)cccc2c1
Potency [1]: inactive | Potency [2]: inactive | Potency [20]: inactive | Potency [3]: inactive | Potency [5]: inactive | Potency [6]: inactive | Potency [7]: inactive | Potency [8]: inactive | Potency [9]: inactive | max response [10]: 4.4% (inactive) | Potency [12]: inactive | Potency [13]: inactive | Potency [14]: inactive | outcome [16]: inactive

N#CC(C#N)=Cc1ccc(O)c(O)c1
Potency [1]: inactive | outcome [17]: inactive | Potency [3]: inactive | Potency [4]: inactive | Potency [5]: inactive | Potency [6]: inactive | Potency [7]: inactive | Potency [8]: inactive | Potency [9]: inactive | max response [10]: -6.83% (inactive) | Potency [11]: inactive | Potency [12]: inactive | Potency [13]: inactive | Potency [14]: inactive | Potency [15]: inactive

CCc1ccccc1N
Potency [1]: inactive | Potency [2]: inactive | Potency [20]: inactive | Potency [3]: inactive | Potency [5]: inactive | Potency [6]: inactive | Potency [7]: inactive | Potency [8]: inactive | Potency [9]: inactive | max response [10]: 1.07% (inactive) | Potency [11]: inactive | Potency [12]: inactive | Potency [13]: inactive | Potency [14]: inactive | Potency [15]: inactive | outcome [16]: inactive

C#CC(O)(C=CCl)CC (stereo not drawn)
Potency [1]: inactive | Potency [2]: inactive | Potency [3]: inactive | Potency [4]: inactive | Potency [5]: inactive | Potency [6]: inactive | Potency [7]: inactive | Potency [8]: inactive | Potency [9]: inactive | max response [10]: 10.1% (inactive) | Potency [11]: inactive | Potency [12]: inactive | Potency [13]: inactive | Potency [14]: inactive | Potency [15]: inactive | outcome [16]: inactive
